# Laboratory results from PubChem BioAssay (Tox21).
# Several values for one entry are separate records, joined by “and”; a condition that tells them apart may be missing. Equal entries are not always repeated. Inconclusive results are not listed. Where a call stands in place of a potency, no number is given. Where a structure was tested more than once in an assay, its records may differ in their call. Activity calls are given as the source filed them. Calls follow the shape of the dose curve; as a rule, active = well fitted cell-killing curve with a large enough effect in the repeat runs; inconclusive = weak or mixed curves, or effect the other way; inactive = no such curve, though single readings can be large or run the other way.
# Experiment: qHTS assay to identify small molecule antagonists of the sonic hedgehog signaling (Shh) pathway - cell viability counter screen (AID 1259367); also: nearly all actives have a fitted effect of over 55% in size
# Settings: NIH/3T3 Gli1-Luc viability, CellTiter-Fluor, 24 h; series mostly up to 92.4 µM
# Excerpt: National Center for Advancing Translational Sciences [NCATS]
# NIH Chemical Genomics Center [NCGC]
# U.S. Environmental Protection Agency [EPA]
# National Institutes of Environmental Health Sciences [NIEHS]
# National Toxicology Program [NTP]
# U.S. Food and Drug Administration [FDA]
# The sonic hedgehog (Shh) pathway is essential for normal embryonic development. Dysregulation of the Shh pathway can cause severe developmental defects in organs. Therefore chemicals that interfere with the pathway are potential developmental toxicants. A cell line designated 3T3Gli1-Luc (DMB/OARSA/CFSAN/FDA, Laurel, MD), a NIH/3T3 derived clone containing stably integrated Gli1-Luc reporter is used to detect chemical interference of the Shh pathway, by changes in the expression of the firefly Luc gene under the control of the Gli1 transcriptional response element. This cell line was used to screen Tox21 libraries for identifying and prioritizing the potential developmental toxicants that interfere Shh pathway. Conditioned medium-stimulated mode was used to screen for chemicals inhibiting Shh signaling. The cytotoxicity of the compounds was tested in parallel by measuring the cell viability using CellTiter-Fluor assay system (Promega, Madison, WI) in the same wells.
# Tox21 Assay Protocol Summary:
# 3T3 Gli1-Luc cells were dispensed at 2,000 per well in 5uL of culture medium into white solid bottom 1536-well plates (Greiner Bio-One, Monroe, NC) using a Multidrop Combi (Thermo Scientific, Waltham, MA) dispenser. The assay plates were incubated at 37 C and 5% CO2 for 4hr, and then 23nL of compounds dissolved in DMSO and positive control were transferred using a Pintool station (Wako, San Diego, CA). The compound transfer was followed by the addition of 1ul conditioned medium or assay buffer using two separate tips of Flying Reagent Dispenser (FRD, Aurora Discovery, San Diego, CA). The assay plates were incubated at 37C and 5% CO2 for 24hr. For viability read, after 23hr of compound treatment, 1uL of CellTiter-Fluor reagent (Promega Corporation, Madison, WI) was added to each well of the assay plates using Flying Reagent Dispenser (FRD, Aurora Discovery, San Diego, CA) and incubated the assay plates at 37C for 1hr. The fluorescence signal was quantified using a ViewLux plate reader (Perkin Elmer, Shelton, CT).
# Potency is read from the fitted curve at half-maximal effect.
row,Structure (SMILES),Potency
1,CC(C)c1c(C(=O)Nc2ccccc2)c(-c2ccccc2)c(-c2ccc(F)cc2)n1CC[C@@H](O)C[C@@H](O)CC(=O)O,inactive
2,Cn1c(=O)c2c(ncn2C)n(C)c1=O,55.1 µM (active) and inactive
3,O=S1(=O)OC(c2ccc(O)cc2)(c2ccc(O)cc2)c2ccccc21,21.7 µM (active) and 24.3 µM (active) and 11.9 µM (active)
4,CN(C)CCOC(C)(c1ccccc1)c1ccccn1 (stereo not given),inactive
5,COc1cccc(O)c1O,56.6 µM (active)
6,NS(=O)(=O)c1cc2c(cc1Cl)NCNS2(=O)=O,inactive
7,Nc1ccc(O)c([N+](=O)[O-])c1,30.6 µM (active)
8,NC(CO)(CO)CO,inactive
9,Nc1ccc(S(N)(=O)=O)cc1,inactive
10,Cc1ccc(S(=O)(=O)O)cc1,inactive
11,Cc1ncc([N+](=O)[O-])n1CCO,inactive
12,Cc1ncc([N+](=O)[O-])n1C,inactive
13,Nc1ccc([N+](=O)[O-])cc1O,24.3 µM (active)
14,NS(=O)(=O)O,inactive
15,O=C1c2c(O)cccc2Cc2cccc(O)c21,inactive
16,F[B-](F)(F)F,inactive
17,Cc1cn([C@H]2C=C[C@@H](CO)O2)c(=O)[nH]c1=O,inactive
18,CCc1nc(N)nc(N)c1-c1ccc(Cl)cc1,inactive
19,CN(N=O)C(=O)N[C@@H]1[C@@H](O)[C@H](O)[C@@H](CO)O[C@@H]1O,inactive
20,CCN(Cc1c(F)cccc1Cl)c1c([N+](=O)[O-])cc(C(F)(F)F)cc1[N+](=O)[O-],inactive

row,Structure (SMILES),Potency
1,O=C(O)c1ccccc1,inactive
2,CCCCCCCCCCCC[N+](C)(C)Cc1ccccc1,66.4 µM (active)
3,CCCCNC(=O)NS(=O)(=O)c1ccc(C)cc1,inactive
4,CN1CCc2cccc3c2[C@H]1Cc1ccc(O)c(O)c1-3,30.9 µM (active) and 18.1 µM (active) and 21.1 µM (active)
5,O=c1[nH]cc(F)c(=O)[nH]1,inactive
6,COc1ccc(C(Cl)=C(c2ccc(OC)cc2)c2ccc(OC)cc2)cc1,inactive
7,CCN(CC)C(=O)c1cccc(C)c1,inactive
8,Cc1c(C(=O)O)c(O)cc2c1C(=O)c1c(O)c([C@@H]3O[C@H](CO)[C@@H](O)[C@H](O)[C@H]3O)c(O)c(O)c1C2=O,29.9 µM (active) and 27.3 µM (active)
9,CCCCCCc1ccc(O)cc1O,61.1 µM (active) and inactive
10,CCCCCCCCCCCCCCCC[N+](C)(C)Cc1ccccc1,inactive
11,O=C1NS(=O)(=O)c2ccccc21,inactive
12,COc1ccc(OC(F)(F)F)cc1CN[C@H]1CCCN[C@H]1c1ccccc1,61.1 µM (active)
13,CCCCC(CC)C(=O)O (stereo not given),inactive
14,CCCC[P+](CCCC)(CCCC)CCCC,inactive
15,CS(=O)(=O)OCCCCOS(C)(=O)=O,inactive
16,CCCCOC(=O)c1ccc(O)cc1,inactive
17,CN(C)C(=S)SC(=S)N(C)C,789 nM (active) and 217 nM (active) and 6.68 µM (active)
18,Oc1ccccc1,inactive
19,CC(O)(P(=O)(O)O)P(=O)(O)O,inactive
20,C1=CC2C3C=CC(C3)C2C1 (stereo not given),inactive
